The panel holds about 79,000 compounds, 15% with a hit somewhere; the sample as a whole holds those more often. The source made the active and inactive calls. No stated cut-off is given here; in the data, active means growth inhibition above about 70%; inactive means the rest.
How the values were obtained:
[1] = NCI Yeast Anticancer Drug Screen. Data for the rad50 strain (AID 155);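 further: 0% = growth of vehicle-only cultures of the same strain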; conditions: S. cerevisiae rad50 strain growth inhibition; at 50.0 µM; hits give high values
Method in brief: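 Yeast carrying a defined DNA repair defect were exposed to test compounds, and growth was compared with vehicle-treated controls to give percent inhibition.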

[2] = NCI Yeast Anticancer Drug Screen. Data for the mec2-1 strain (AID 157); conditions: S. cerevisiae mec2-1 strain, at 50.0 µM, hits give high values
Method in brief: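 Strain: mec2-1 (DNA repair/cell cycle alteration). Compound exposure, then growth measured; inhibition expressed relative to vehicle.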

[3] = NCI Yeast Anticancer Drug Screen. Data for the sgs1 mgt1 strain (AID 161);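 further: 0% = growth of cultures given vehicle only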; conditions: S. cerevisiae sgs1 mgt1 strain, at 50.0 µM, hits give high values
Method in brief: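 Read-out: growth inhibition vs vehicle controls. Cells: mutant yeast strain deficient in DNA damage repair.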

[4] = NCI Yeast Anticancer Drug Screen. Data for the cln2 rad14 strain (AID 165);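 further: 0% = growth equal to vehicle treated cultures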; conditions: S. cerevisiae cln2 rad14 strain, at 50.0 µM, hits give high values
Method in brief: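 Compounds are applied to the cln2 rad14 yeast strain, and growth is then compared with that of vehicle-treated cultures to give inhibition.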

[5] = NCI Yeast Anticancer Drug Screen. Data for the bub3 strain (AID 167); conditions: S. cerevisiae bub3 mutant strain, at 50.0 µM, hits give high values
Method in brief: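 Compounds were applied to a genetically altered yeast strain carrying a cell-cycle control defect. Growth inhibition was scored against vehicle-treated controls.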

[6] = NCI Yeast Anticancer Drug Screen. Data for the mlh1 rad18 strain (AID 175); conditions: S. cerevisiae mlh1 rad18 strain growth inhibition; at 50.0 µM; hits give high values
Method in brief: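 Read-out is yeast growth inhibition, calculated against vehicle-only controls. The compound was applied to a strain engineered with DNA damage repair alterations.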

Measured: growth inhibition

N#CCCCCCCl
inactive: [1] -9.35% | [2] -26.9% | [3] 10.2% | [4] 4.05% | [5] -15.6% | [6] 14.8%

O=C1C=C(Nc2ccccc2)c2ccc(S(=O)(=O)O)cc2C1=O
inactive: [1] 0.4% | [2] -6.9% | [3] 10.1% | [4] -0.8% | [5] -29.1% | [6] -6.55%

C=Cc1cccc([N+](=O)[O-])c1
inactive: [1] 15.8% | [2] -0.15% | [3] 6.6% | [4] 16.5% | [5] 19.6% | [6] -3.7%

COC(=O)CC1C(OC)OC23CCC1C2(C)CCC1C3CCC2CC(OC3CCCCO3)CCC21C (configuration not stated)
inactive: [1] 19.1% | [2] 1.15% | [3] 9.55% | [4] 12.6% | [5] 3.2% | [6] 18.3%

Cc1ccc([N+](=O)[O-])c(P(=O)(O)O)c1
inactive: [1] 12.6% | [2] 13% | [3] -14.7% | [4] -3.45% | [5] 3.4% | [6] -12.2%

Cc1ccc(SCC(OCn2cnc3c(Cl)nc(N)nc32)[C@H](C)F)cc1 (some centres not stated)
inactive: [1] 32.2% | [2] 23.4% | [3] 56.5% | [4] 24.9% | [5] 66% | [6] -50.9%

CCC(C(=O)c1cccs1)C(O)(C(F)(F)F)C(F)(F)F (configuration not stated)
inactive: [1] -13.8% | [2] 4.6% | [3] -28.4% | [4] -83.2% | [5] -31.4% | [6] 22.9%

CC(C)(CCC(=O)O)C(=O)O
inactive: [1] -4.15% | [2] -34.1% | [3] -30.5% | [4] 4.95% | [5] -32.9% | [6] -2.9%

CC1=C(C(=O)NCCc2ccccc2)CC(C(=O)NCCc2ccccc2)=C(C)N1
inactive: [1] -9.8% | [2] 6.4% | [3] 5.75% | [4] 14.5% | [5] -13.2% | [6] -32.1%

Cc1cccc(/C=N/NC(=S)N2CCCCCC2)n1
active: [1] 89.3% | [2] 93.2% | [3] 92.1% | [4] 92.8% | [5] 92.2% | [6] 89%

O=CC(=O)c1ccc(F)cc1
inactive: [1] -20.2% | [2] -10% | [3] -0.15% | [4] -15.2% | [5] -8.55% | [6] 2%

O=C(CN1CCOCC1)Nc1ccc(S(=O)(=O)c2ccc([N+](=O)[O-])cc2)cc1
inactive: [1] 52.3% | [2] 15% | [6] 26.1%
active: [3] 99.3% | [4] 98.3% | [5] 96.7%

N#Cc1cccc(C2SCc3nc4ccccc4n32)c1 (configuration not stated)
inactive: [1] -1.1% | [2] -8.9% | [3] 25.9% | [4] 23.1% | [5] 4.8% | [6] 18.1%

CCc1c2ccccc2cc2ccccc12
inactive: [1] -1% | [2] 1.85% | [3] -16.6% | [4] 9.75% | [5] 1.8% | [6] -5.95%

CC(C)OP(=O)(OC(C)C)/C(N)=N/Nc1ccc([N+](=O)[O-])cc1
inactive: [1] 25.6% | [2] -0.2% | [3] -5.6% | [4] 2.65% | [5] -3.95% | [6] -7.7%

CC1=C(C(=O)CC(=O)C(=O)Nc2cccc(Cl)c2C)Sc2ccccc2N1
inactive: [1] -18.8% | [2] -8.1% | [3] -31.4% | [4] 19.1% | [5] -13.6% | [6] -10.6%

CCN1C(=O)N(CC)C2(CC(=O)c3ccccc3O2)C1=O (configuration not stated)
inactive: [1] 15.2% | [2] -3.45% | [3] 20.2% | [4] 7.15% | [5] 20.1% | [6] 19.6%

CC(=O)Oc1ccc2c(c1)oc1c3ccc(OC(C)=O)cc3n(C)c(=O)c21
inactive: [1] -20.1% | [2] -44.8% | [3] -16% | [4] -4.3% | [5] -7.95% | [6] -23.4%

C(=N\C(/N=C/c1ccccc1)c1ccccc1)/c1ccccc1
inactive: [1] 0.4% | [2] -4.8% | [3] -3.25% | [4] -43.8% | [5] 2.55% | [6] -6.2%

Cc1cc(N(CCC#N)S(=O)(=O)c2ccccc2)ccc1C=O
inactive: [1] 25.9% | [2] -34.1% | [3] 13.9% | [4] -9.05% | [5] -9.15% | [6] -4.15%

O=C(O)CSCc1ccccc1Cl
inactive: [1] 1.6% | [2] -6.05% | [3] -9.5% | [4] 8.25% | [5] -13.1% | [6] -11.1%

Cc1ccc(NC(=O)C(C)S)cc1 (configuration not stated)
inactive: [1] 24.6% | [2] 11.6% | [3] 29.1% | [4] 38.6% | [5] 25.7% | [6] 32.4%

O=C(O)CN(CC(=O)O)CC(=O)O
inactive: [1] -9.7% | [2] -23.6% | [3] -34.4% | [4] -11.8% | [5] -17.1% | [6] 32.1%

O=S(=O)(O)C(c1ccccc1)C(O)c1ccccc1 (configuration not stated)
inactive: [1] 0.95% | [2] -8.95% | [3] -14.4% | [4] -25.2% | [5] -20.9% | [6] -0.25%

COC(=O)NN(C(=O)OC)C12CCCC1N(C(=O)OC)N(C(=O)OC)c1c2ccc2ccccc12 (configuration not stated)
inactive: [1] 32.1% | [2] -1.55% | [3] 0.6% | [4] -4.9% | [5] 1.9% | [6] 6.75%

CC1=C2C(=O)O[C@@H](c3ccoc3)[C@]2(C)CCC1
inactive: [1] 15.3% | [2] -6.8% | [3] 14.1% | [4] -8.9% | [5] 0.35% | [6] 16.6%

O=C(O)c1ccc(C(=O)c2ccccc2C(=O)O)cc1C(=O)O
inactive: [1] -8.75% | [2] 5% | [3] -44% | [4] 43.3% | [5] -23.1% | [6] -24.8%

N#CC1C(=O)NC(=S)NC1c1ccc2c(c1)CCC2 (configuration not stated)
inactive: [1] -12.9% | [2] -6.7% | [3] -22.9% | [4] -18.8% | [5] -7.15% | [6] 4.1%

CCOC(=O)C(=O)Cc1cnccn1
inactive: [1] -25.2% | [2] -12.7% | [3] -11.8% | [4] -0.9% | [5] -17.8% | [6] -2.65%

O=C(O)C(Br)Cc1cccc([N+](=O)[O-])c1 (configuration not stated)
inactive: [1] 9.4% | [2] -9.35% | [3] 10.6% | [4] -5.65% | [5] 3.45% | [6] 17.7%

NC(=S)NCCN1CCOCC1
inactive: [1] -8.85% | [2] -5.95% | [3] -1.9% | [4] -15.7% | [5] 2.25% | [6] 10%

C/C(CCl)=N/NC(N)=S
inactive: [1] -13.2% | [2] -2.5% | [3] -18.4% | [4] 7% | [5] -11.9% | [6] -12.5%

Cc1csc(=NCc2cccnc2)n1C
inactive: [1] 14.7% | [2] -9.75% | [3] 23.6% | [4] 23.4% | [5] 19.8% | [6] 15.8%

O=C(OCc1ccco1)c1ccc([N+](=O)[O-])cc1
inactive: [1] -5.15% | [2] -7.3% | [3] -3.75% | [4] -32.6% | [5] -13.5% | [6] -12.8%

N#CSC1CCCCC1SC#N (configuration not stated)
inactive: [1] 11.3% | [2] 5.8% | [3] 7.35% | [4] -13.7% | [5] -2.55% | [6] 5.6%

Nc1ccc(I)cn1
inactive: [1] -3.35% | [2] 5.7% | [3] -3.65% | [4] -11.7% | [5] 14.6% | [6] -3.95%

COC1/C=C\OC2(C)Oc3c(C)c(O)c4c(O)c(c5sc(N)nc5c4c3C2=O)NC(=O)/C(C)=C\C=C\C(C)C(O)C(C)C(O)C(C)C(OC(C)=O)C1C (configuration not stated)
inactive: [1] -2.25% | [2] 16.6% | [3] 4.75% | [4] 14.8% | [5] 22.1% | [6] 10.8%

NC(=O)c1cc(Cl)ccc1O
inactive: [1] 14.5% | [2] 12.5% | [3] 18.4% | [4] 3.1% | [5] -4.05% | [6] 11.6%

CCOC(=O)c1c(SCCO)n(-c2ccccc2)c(=S)n(-c2ccccc2)c1=O
inactive: [1] -22.7% | [2] -25.2% | [3] -22.7% | [4] 1.75% | [5] -13.3% | [6] -19.4%

CCNC(=O)CCC(NS(=O)(=O)c1ccc(NC(=O)c2ccc(Cl)cc2)cc1)C(=O)O (configuration not stated)
inactive: [1] 0.8% | [2] -4.95% | [3] -26% | [4] -4.6% | [5] 0.1% | [6] -1.9%

O=CN(Cc1cnccn1)Cc1cnccn1
inactive: [1] -2.8% | [2] 7.3% | [3] -6.75% | [4] -33.1% | [5] 7% | [6] -14.2%

CC(C)(C)NC(=O)Oc1ccc(Br)cc1Br
inactive: [1] -1.5% | [2] 14.4% | [3] 18.6% | [4] -14.2% | [5] 9.75% | [6] 21.2%

Source: PubChem BioAssay (NCI)
